Measurements as given in PubChem BioAssay (NCATS).
Inconclusive results are not listed. Calls of active or inactive are those of the source. Calls follow the shape of the dose curve; as a rule, active = well fitted inhibition curve with a large enough effect; inconclusive = small, poorly fitted or top-dose-only effect; inactive = no such curve, though single readings can be large or run the other way.

Experiment: BET inhibitor-based combinations targeting novel dependencies in MECOM-rearranged (r) AML: MV-4-11 cell line (AID 2202233); also: nearly all actives have a fitted effect of over 45% in size
Conditions: MV-4-11 AML viability, CellTiter-Glo luminescence, 48 h; series mostly up to 46 µM
Outline: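 Seeding density was 500 cells/well, and drug exposure lasted 48 hr under standard culture conditions. Read-out used CellTiter-Glo reagent with a 15 min room-temperature incubation before luminescence measurement; AUC and Z-AUC summarize the normalized responses.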
Potency is read from the fitted curve at half-maximal effect.

| SMILES | Potency |
| --- | --- |
| Cc1cc(Nc2cc(N)ncn2)c(=O)n2c1C(=O)NC21CCCCC1 | 8.11 µM (active) |
| C=CC(=O)N[C@H]1CCOC[C@H]1Nc1ncc2cc(-c3c(Cl)c(OC)cc(OC)c3Cl)ccc2n1 | 18.6 µM (active) |
| Fc1ccc(-c2csc3ncnc(NCc4ccc5c(c4)OCO5)c23)cc1 | 20.9 µM (active) |
| CCN(C(=O)c1ccccc1OC)c1cc2c(cc1N1CCNC[C@H]1C)n(C)c(=O)n2C | inactive |
| C=CCc1cccc(/C=N/NC(=O)CN2CCN(Cc3ccccc3)CC2)c1O | 16.6 µM (active) |
| CN(C)C/C=C/C(=O)Nc1cc2c(Nc3ccc(F)c(Cl)c3)ncnc2cc1O[C@H]1CCOC1 | 1.18 µM (active) |
| COc1cc(OC)c(/C=C/S(=O)(=O)Cc2ccc(OC)c(OP(=O)(O)O)c2)c(OC)c1 | 0.132 µM (active) |
| Nc1nc(OC(c2ccc(-c3cccc(F)c3)cc2)C(F)(F)F)cc(-c2ccc(C[C@@H](N)C(=O)O)cc2)n1 (stereo not given in full) | inactive |
| CN[C@@H](C)C(=O)N[C@H](C(=O)N1CCC[C@H]1c1nc(C(=O)c2ccc(F)cc2)cs1)C1CCCCC1 | 16.6 µM (active) |
| O=C(c1ccc(Nc2nc(C3CC3)cn3c(-c4cn[nH]c4)cnc23)c(F)c1)N1CCOCC1 | 1.18 µM (active) |
| O=C1S/C(=C\c2ccc(OCc3cccc(B(O)O)c3)cc2)C(=O)N1Cc1ccc(F)cc1 | 18.6 µM (active) |
| COc1ccc(/C=C\c2cc(OC)c(OC)c(OC)c2)cc1O | 0.0132 µM (active) |
| Cc1ccc(-c2ncn(-c3ccc(Nc4nccc(-c5cccc(N6CCOCC6)c5)n4)cc3)n2)cn1 | 2.35 µM (active) |
| CC1=C(/C=C/C(C)=C/C=C/C(C)=C/C=C/C=C(C)/C=C/C=C(C)/C=C/C2=C(C)CCCC2(C)C)C(C)(C)CCC1 | 23.5 µM (active) |
| COc1ccccc1C(=O)Nc1cc2c(cc1N1CCNC[C@H]1C)n(C)c(=O)n2C | 5.9 µM (active) |
| O=C(NCc1ccccc1)[C@H](Cc1ccccc1)NC(=O)[C@H]1O[C@@H]1C(=O)NCCc1ccc(O)cc1 | 23.5 µM (active) |
| CCOc1cc(/C=C2/C(=O)N(c3ccccc3)N=C2C)cc(Cl)c1OCC(=O)OC | 20.9 µM (active) |
| C=CC(=O)Nc1cccc(Oc2nc(Nc3ccc(N4CCN(C)CC4)cc3)nc3ccsc23)c1 | 8.33 µM (active) |
| Cc1ncsc1-c1ccc([C@H](C)NC(=O)[C@@H]2C[C@@H](O)CN2C(=O)[C@@H](NC(=O)COCCCOCCNC(=O)C[C@@H]2N=C(c3ccc(Cl)cc3)c3c(sc(C)c3C)-n3c(C)nnc32)C(C)(C)C)cc1 | 0.0047 µM (active) |
| O=c1sn(-c2cccc3ccccc23)c(=O)n1Cc1ccccc1 | 11.8 µM (active) |

| SMILES | Potency |
| --- | --- |
| CN(C)Cc1cccc(N=C(c2ccccc2)c2c(O)[nH]c3cc(C(N)=O)ccc23)c1 | 0.662 µM (active) |
| CC(C)(C)c1nc2c3cc[nH]c(=O)c3c3cc(F)ccc3c2[nH]1 | 1.18 µM (active) |
| CC(C)(C(=O)NCC(F)(F)C(F)(F)F)C(=O)N[C@@H]1C(=O)Nc2ccccc2-c2ccccc21 | inactive |
| N#C/C(=C1/Nc2ccccc2S1)c1ccnc(OCc2ccc(CN3CCOCC3)cc2)n1 | 16.6 µM (active) |
| CC1=NN(c2ccc(C(=O)O)cc2)C(=O)/C1=C/c1ccc(-c2cc(C)c(C)cc2[N+](=O)[O-])o1 | inactive |
| CC#Cc1cncc(-c2ccc3c(c2)[C@@]2(N=C(C)C(N)=N2)C2(CCC(OC)CC2)C3)c1 (stereo not given in full) | 18.6 µM (active) |
| O=C1OC2(CCC(C(=O)Nc3ccn(-c4ccccc4F)n3)CC2)c2cnccc21 (stereo not given) | 3.32 µM (active) |
| CN(C)CC[C@H](CSc1ccccc1)Nc1ccc(S(=O)(=O)NC(=O)c2ccc(N3CCN(Cc4ccccc4-c4ccc(Cl)cc4)CC3)cc2)cc1[N+](=O)[O-] | 0.263 µM (active) |
| CC(C)(C)c1[nH]cnc1/C=c1\[nH]c(=O)/c(=C/c2ccccc2)[nH]c1=O | 0.0833 µM (active) |
| CC[C@H](C)C(=O)O[C@H]1C[C@H](O)C=C2C=C[C@H](C)[C@H](CC[C@@H](O)C[C@@H](O)CC(=O)O)[C@H]21 | inactive |
| COc1cc(C)c(/C=C/C(C)=C/C=C/C(C)=C/C(=O)O)c(C)c1C | 5.9 µM (active) |
| CCNCCS(=O)(=O)NC[C@@]1(c2ccccc2)SC(NC(=O)C(C)(C)C)=NN1C(=O)C(C)(C)C | 0.0042 µM (active) |
| CO[C@H]1O[C@@H]2O[C@@]3(C)CC[C@H]4[C@H](C)CC[C@@H]([C@H]1C)[C@@]24OO3 | 4.17 µM (active) |
| Cc1ccc(NS(=O)(=O)c2cccc(C#N)c2)c2[nH]cc(C#N)c12 | 0.296 µM (active) |
| c1ccc2[nH]c(-c3cscn3)nc2c1 | inactive |
| CCOC(=O)c1ccc(C#Cc2ccc3c(c2)C(C)(C)CCS3)nc1 | 0.662 µM (active) |
| Cn1cc(C2=C(c3cn(C)c4cc([N+](=O)[O-])ccc34)C(=O)NC2=O)c2ccccc21 | 0.833 µM (active) |
| CC1(N)CCN(c2cnc(-c3cccc(Cl)c3Cl)c(N)n2)CC1 | 2.88 µM (active) |
| CCn1c(=O)c(-c2ccc(-c3cncc(C)n3)cc2Cl)cc2cnc(NCCC3CCN(C)CC3)nc21 | 1.18 µM (active) |
| C[C@H]1CN(C2COC2)CCN1c1ccc(Nc2cc(-c3ccnc(N4CCn5c(cc6c5CC(C)(C)C6)C4=O)c3CO)cn(C)c2=O)nc1 | 14.8 µM (active) |
